In the library only some 3.3% were active in any assay of this set; here they are far more common.
LDHA inh: LDHA (human) enzyme inhibition; P00338; purified LDHA, NADH/diaphorase-resazurin fluorescence; stronger effect = lower value; activity change, % (values are at about 110 or 230 µM); 480,000 tested, 0.15% active; AID 1347041; in the data active = activity change below about -30%; inconclusive = mostly about -25% to -30%
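Resorufin fluorescence (ex540/em590), read at 0 and 20 min after diaphorase/resazurin addition, reports the NADH left after a 5 min room-temperature reaction of 2 nM human LDH5 with 0.06 mM NADH and 0.2 mM pyruvate.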
D3 ag: activates the human D3 dopamine receptor. max activation, %. 410,000 tested, 0.58% active. P35462. D3R DiscoveRx beta-arrestin cells, luminescence, 90 min; in the data active = max activation above about 30%
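Agonist-mode cell screen: cells plated at 1500/well and incubated overnight at 37 °C, then exposed to library compounds for 90 min at 37 °C. Detection reagent was added for 30–60 min at room temperature, and luminescence was read.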
PI5P4Ka inh: PI5P4K alpha (human) kinase inhibition | max response, % | P48426 | PI5P4Kalpha enzyme, ADP-Glo luminescence, 60 min; stronger effect = lower value | 330,000 tested, 1.2% active; active = max response of -50% or lower; inconclusive = between -30% and -50%; inactive = -30% or higher; also: value at the top dose of about 77 µM
Target sequence (P48426 whole entry, looked up): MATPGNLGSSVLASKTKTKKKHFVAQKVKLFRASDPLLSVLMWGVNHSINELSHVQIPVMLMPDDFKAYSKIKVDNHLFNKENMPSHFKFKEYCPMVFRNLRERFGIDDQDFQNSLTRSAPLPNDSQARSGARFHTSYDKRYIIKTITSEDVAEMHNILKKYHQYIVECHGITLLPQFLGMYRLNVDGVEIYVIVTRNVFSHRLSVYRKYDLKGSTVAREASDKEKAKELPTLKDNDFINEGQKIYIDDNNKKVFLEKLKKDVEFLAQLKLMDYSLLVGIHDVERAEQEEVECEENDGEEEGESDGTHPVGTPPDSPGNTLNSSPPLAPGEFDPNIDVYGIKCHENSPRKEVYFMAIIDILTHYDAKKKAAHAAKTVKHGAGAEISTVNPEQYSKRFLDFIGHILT
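Luminescence from ADP-Glo served as readout of PI5P4Kalpha activity in a qHTS format. Reaction: enzyme, substrate, compound, ATP at 5 microM final, 60 min at RT.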
D3 antag: D3 dopamine receptor (human) antagonism; D3R cells, DiscoveRx beta-arrestin luminescence, antagonist mode; stronger effect = lower value; max response, negative = inhibition, %; 360,000 tested, 2.5% active; in the data active = max response below about -50%; inconclusive = no clear call, values can overlap the other calls
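Cells plated overnight at 1500 cells/well, then exposed to library compounds with dopamine controls for 90 minutes at 37 degrees C. DiscoveRx reagent added for 30–60 minutes at room temperature; luminescence read, quantitative HTS format.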
PI4K2A inh: blocks human PI4K2A kinase activity; activity change, negative = inhibition, % at 76.9 µM; purified PI4K2A, ADP-Glo luminescence, 1 h; stronger effect = lower value; 420,000 tested, 0.13% active; Q9BTU6; in the data active = activity change below about -50%; inconclusive = mostly about -30% to -49%
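Compounds are screened against recombinant PI4K2A using PI as substrate and ATP, the latter dispensed at 300 microM. Reactions run one hour at ambient temperature before ADP-Glo detection; full inhibition defined by wells lacking enzyme.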
Of the large screens only hits and unclear results are named; the others gave an inactive call; ! = repeats disagree.

Nc1cccc(C#Cc2ccc3c(=O)c4ccccc4oc3c2)c1	none
CCOc1cc([N+](=O)[O-])cc(/C=C2/NC(=O)N(Cc3ccccc3F)C2=O)c1O	PI5P4Ka inh -77.2, D3 antag inconclusive
CCC(C)(C(=O)NC1CCCC1)N(C)C(=O)Cc1cccs1 (stereo not given)	none (no result: D3 ag, PI5P4Ka inh, D3 antag, PI4K2A inh)
CC(=O)C1=C(c2ccc(Br)cc2)C(=O)c2ccccc2C1=O	D3 antag -87
CN(C)CCCn1c(N)c(S(=O)(=O)c2ccccc2)c2nc3ccccc3nc21	D3 antag inconclusive
COc1ccc(/C=N/OCC(=O)Nn2c(C)nc3ccccc3c2=O)cc1	D3 ag 32.5
CCOC(=O)c1cc2c(=Cc3ccc(N(C)C)cc3)c3ccccc3n2[n+]1C	PI4K2A inh -51.0
O=C(CN1CCOCC1)Nc1cc(C(F)(F)F)ccc1Cl	none
Cc1ccc(-n2ccc(=O)c(C(=O)Nc3ccc(S(=O)(=O)Nc4onc(C)c4C)cc3)n2)cc1	LDHA inh -62
COC(=O)C1CCN(C(=O)N2CCOCC2)CC1	none (no result: PI5P4Ka inh)
CN1CCC(OC(=O)COc2ccc(C(C)(C)C)cc2)CC1	D3 antag -56 (no result: PI5P4Ka inh)
Cc1cccc(OCC(=O)OCC(=O)c2ccc3c(c2)OCO3)c1	none (no result: D3 ag, PI5P4Ka inh, D3 antag, PI4K2A inh)
COc1ccc(NC(=O)COc2cc(C)cc(C)c2)c2cccnc12	none (no result: D3 ag, PI5P4Ka inh, D3 antag, PI4K2A inh)
Oc1ccc(Cl)cc1N=Nc1ccccc1	none
COc1cccc(NC(=O)C2(C)CCN2C(=O)CCc2ccc(Cl)cc2Cl)c1 (stereo not given)	D3 antag -60
CCC(C(=O)NCCc1ccc(C)cc1)n1nc(C)c2c(C)n(-c3ccccc3)nc2c1=O (stereo not given)	D3 antag -79
CCN(c1ccccc1)S(=O)(=O)c1ccc(F)cc1	D3 antag -53 (no result: PI5P4Ka inh)
CCOC(=O)c1ccc(Oc2coc3cc(OC(=O)N4CCOCC4)ccc3c2=O)cc1	none (no result: D3 ag, PI5P4Ka inh, D3 antag, PI4K2A inh)
Cc1oc(-c2ccc(Cl)cc2)nc1CN1CCCC(C(=O)NCc2ccco2)C1 (stereo not given)	D3 antag -73.5
COc1ccc(OC)c(CN2CCCC(C(=O)N3CCCCC3)C2)c1 (stereo not given)	D3 antag -77.4 (no result: PI5P4Ka inh)
COc1ccc(CCC(=O)Nc2nc(C)c(C(C)=O)s2)cc1	none (no result: D3 ag, PI5P4Ka inh, D3 antag, PI4K2A inh)
CCOC(=O)c1ccc(NC(=O)Nc2cccc(-c3nnc(Cc4ccc5c(c4)OCO5)o3)c2)cc1	none (no result: D3 ag, PI5P4Ka inh, D3 antag, PI4K2A inh)
CC(C)C1=NN2C(=N)CC(=O)N=C2S1	D3 antag -63 (no result: PI5P4Ka inh)
CCCCn1nc(C(=O)NCc2ccccn2)c2ccccc2c1=O	none (no result: D3 ag, PI5P4Ka inh, D3 antag, PI4K2A inh)
C=CCn1c(Sc2ncc([N+](=O)[O-])s2)n[nH]c1=O	D3 antag -80.4
Cc1ccc(-n2c(CCc3nc4ccccc4[nH]3)n[nH]c2=S)cc1	PI5P4Ka inh -57.9, D3 antag -50.9
CNC1=C(N(C(C)=O)c2ccc(Br)cc2)C(=O)c2ccccc2C1=O	none
Cc1c(C#N)c(O)n(CCO)c(=O)c1N=Nc1ccc2c(c1)COC2=O	D3 antag -59
COc1ccc(N2CCN(c3ncnc4scc(-c5ccccc5)c34)CC2)cc1	D3 ag 31.0
Cc1ccc(NC(=S)NNC(=O)Nc2ccccc2)cc1	D3 antag -51.8
CS(=O)(=O)N1CCCN(c2ccc(=O)n(-c3ccccc3)n2)CC1	none (no result: D3 ag, PI5P4Ka inh, D3 antag, PI4K2A inh)
CCN(CC)CCCOC(=O)C(c1ccccc1)c1ccccc1	D3 antag -85
CC(NC(=S)NNC(=O)CCc1ccccc1)c1ccccc1 (stereo not given)	none (no result: D3 ag, PI5P4Ka inh, D3 antag, PI4K2A inh)
C=C1C(=O)[C@]23C[C@H]1CC[C@H]2[C@]1(C)[C@@H](OC(C)=O)CC[C@@](C)(C(=O)O)[C@H]1C[C@@H]3O	D3 antag inconclusive
NC(=O)c1cc[n+](CC2=C(C(=O)O)N3C(=O)[C@@H](NC(=O)C(c4ccccc4)S(=O)(=O)[O-])[C@H]3SC2)cc1 (stereo not given in full)	PI5P4Ka inh -97, PI4K2A inh inconclusive
Cc1[nH]c(C)c(S(=O)(=O)Nc2ccc(C(C)C)cc2)c1C(=O)N1CCCCC1	none (no result: D3 ag, PI5P4Ka inh, D3 antag, PI4K2A inh)
CCN(C(=O)CSc1nc2cc(C(=O)O)ccc2c(=O)n1Cc1ccccc1)c1ccccc1	PI5P4Ka inh -53.0
O=C(OC1CC2CC1[C@H]1CCCCN1C2=O)N1CCN(S(=O)(=O)c2ccccc2)CC1 (stereo not given in full)	D3 antag -53.2
N#Cc1c(Nc2ccccc2)[n+]([O-])c2ccc(Cl)cc2[n+]1[O-]	D3 antag -54.6
CC(C)N1C/C(=C/c2cccnc2)C(=O)/C(=C/c2cccnc2)C1	D3 antag inconclusive
CC(C)(CO)NCc1cccc(OCc2ccc(Cl)cc2)c1	none
Cc1cc(Cl)cc(C)c1OCCCCN1CCOCC1	D3 antag -57.5 (no result: PI5P4Ka inh)
CN(C)CCCNC(=O)CCCNc1nc(Cl)nc2nc[nH]c12	none (no result: D3 ag, PI5P4Ka inh, D3 antag, PI4K2A inh)
Cc1ccc(-c2[nH]nc3c2C(c2cccnc2)C(C#N)=C(N)O3)cc1 (stereo not given)	none (no result: PI5P4Ka inh)
CN(CC(=O)N(C1CCCC1)C1CCS(=O)(=O)C1)c1ccc2ccccc2c1 (stereo not given)	none (no result: D3 ag, PI5P4Ka inh, D3 antag, PI4K2A inh)
O=[N+]([O-])c1cnc(Sc2ccncn2)c([N+](=O)[O-])c1	PI5P4Ka inh -74
Cc1ccc(C(=O)OCC(=O)c2ccc(C3CCCCC3)cc2)c(C)c1	none (no result: D3 ag, PI5P4Ka inh, D3 antag, PI4K2A inh)
Nc1ccc(C#Cc2ccc3oc4ccccc4c(=O)c3c2)cc1	D3 ag 58.9
C[C@H]1C(c2ccc(F)cc2)=NN(c2ccccc2)[C@@H]1CO	D3 ag 35.5
O=C(N/N=C/c1ccc(OCCCOc2ccccc2Cl)cc1)c1cccc(Cl)c1	none (no result: D3 ag, PI5P4Ka inh, D3 antag, PI4K2A inh)
C[C@H](O)[C@@H]1CN2CCc3c([nH]c4ccccc34)[C@@H]2C[C@@H]1N(C)C(=O)NC1CCCCC1	D3 antag -58.0
NS(=O)(=O)c1cccc(NC(=O)CSc2nc3nc(-c4cccs4)cc(C(F)(F)F)c3c(=O)[nH]2)c1	PI5P4Ka inh -55
O=C1c2ccsc2SCCN1Cc1c(Cl)cccc1Cl	D3 antag -60.9
COc1c(Br)cc(Br)cc1C(=O)O	D3 ag 37 (no result: PI5P4Ka inh)
COCCn1c(SCC(=O)Nc2ncc(Cl)cc2Cl)nc2ccccc21	none (no result: D3 ag, PI5P4Ka inh, D3 antag, PI4K2A inh)
COc1ccc(-n2c(SC(C)C(=O)Nc3ncc(Cl)cc3Cl)nc3ccccc32)cc1 (stereo not given)	D3 ag 35.8
CCOc1ccc2ccccc2c1C(=O)N[C@@H]1C(=O)N2[C@@H]1SC(C)(C)[C@@H]2C(=O)O	D3 ag 48.9!
Cc1ccc(CC(=O)NC2CCN(Cc3ccccc3)CC2)cc1	D3 antag -55
COc1ccc(NC(=S)N(CCCN2CCOCC2)C(C)c2cc3cccc(OC)c3o2)cc1 (stereo not given)	none
CC1=C(C(=O)Nc2ccc(CC(=O)NCc3ccccc3C)cc2)SCCO1	none
S=c1[nH]nc(NC2CCCCC2)s1	PI5P4Ka inh -70
Cc1ccccc1Nc1nnc(SCC(=O)c2ccc(Cl)s2)s1	none (no result: D3 ag, PI5P4Ka inh, D3 antag, PI4K2A inh)
